# Results from PubChem BioAssay (NCATS).
# Records with an inconclusive call do not appear. The source made the active and inactive calls. Calls come from the whole dose curve; as a rule, active = well fitted curve in the direction sought with a large enough effect; inconclusive = small, poorly fitted or top-dose-only effect, or another doubt; inactive = no such curve, though single readings can be large; an effect the other way counts as inactive or inconclusive.
# Experiments:
# [1] = qHTS Screen of the MIPE 4.0 Collection Against Ewings Sarcoma (EW8) (AID 1259255); note: nearly all actives have a fitted effect of over 35% in size; note: potency is the fitted concentration of half-maximal effect
# Outline: (§1)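 CellTiter-Glo luminescence after 48 h compound exposure (titration) gave viability; percent activity used DMSO-treated cells as no inhibition and medium-only wells as full inhibition. Cells grown in RPMI/5% FBS, dosed 4 h post-seeding.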
# [2] = qHTS Screen of the MIPE 4.0 Collection Against Ewings Sarcoma (TC32) (AID 1259256); note: nearly all actives have a fitted effect of over 45% in size; note: potency is the fitted concentration of half-maximal effect
# Outline: as §1
# [3] = Identifying Small Molecule Inhibitors of Pancreatic Cancer Stem Cells (SN12C, Adherent) (AID 1259358);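 note: cell survival measured after 48 h of compound exposure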; note: potency is the fitted concentration of half-maximal effect
# Outline: (§2)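 Cytotoxicity read by CellTiter-Glo luminescence after 48 h compound exposure at 37C; percent activity scaled between DMSO-treated cells and cell-free wells. Spheroid formats used cells pre-formed 14 days in stem cell media on hydrogel.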
# [4] = Identifying Small Molecule Inhibitors of Pancreatic Cancer Stem Cells (Panc1, Adherent) (AID 1259362); conditions: Potency: viability; note: potency is the fitted concentration of half-maximal effect
# Outline: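 Spheroids grown 14 days in stem cell media on hydrogel-coated nonadherent plates; 2D lines seeded directly. Compounds added after 4 h attachment, 48 h at 37C, 5% CO2; CellTiter-Glo luminescence normalized to DMSO (no inhibition) and no-cell wells (full inhibition).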
# [5] = qHTS assay to identify small molecule inhibitors of chordoma cells - UCH-1 (AID 1259355); note: nearly all actives have a fitted effect of over 55% in size
# Outline: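 Seed 800 cells per well; incubate overnight at 37 C, 5% CO2. Add test compounds (15 concentrations), then the auranofin–topoisomerase-agent combination. Incubate 48hr, add CellTiter-Glo, wait 30min, read luminescence.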
# [6] = qHTS assay to identify small molecule inhibitors of chordoma cells - UCH-2 (AID 1259356); note: series mostly up to about 46 µM
# [7] = Identifying Small Molecule Inhibitors of Pancreatic Cancer Stem Cells (A278, Adherent) (AID 1259361); note: nearly all actives have a fitted effect of over 35% in size
# Outline: as §2
compound,measurement,setting,value
CCNC(=O)CC1N=C(c2ccc(Cl)cc2)c2cc(OC)ccc2-n2c(C)nnc21 (configuration not stated),Potency,[1],20.9 µM (active)
same,Potency,[2],16.6 µM (active)
COc1ccc(CC2NCCc3cc(OC)c(OC)cc32)cc1OC (configuration not stated),Potency,[1],inactive
same,Potency,[2],inactive
CO[C@H]1CCC(O[C@H]2C[C@H]([C@]3(C)CC[C@]4(C[C@H](O)[C@@H](C)[C@@H]([C@@H](C)C=C(C)C(=O)[C@H](C)C[C@H](C)C(=O)O)O4)O3)O[C@]3(O[C@@H]([C@H]4O[C@@](O)(CO)[C@H](C)C[C@H]4C)C[C@H]3C)[C@H]2C)O[C@H]1C (some centres not stated),Potency,[1],0.372 µM (active)
same,Potency,[2],0.418 µM (active)
COc1ccc2c(c1)[C@]13CCCCC1C(C2)N(C)CC3 (some centres not stated),Potency,[1],inactive
same,Potency,[2],inactive
C[C@@]12OC(=O)[C@]1([C@@H](O)[C@@H]1C=CCCC1)NC(=O)[C@H]2CCCl,Potency,[1],0.0264 µM (active)
same,Potency,[2],0.0418 µM (active)
COC(=O)[C@@H](N)CCCN=C(N)N[N+](=O)[O-],Potency,[1],inactive
same,Potency,[2],inactive
C[C@](O)(COc1ccc(C#N)cc1)C(=O)Nc1ccc(C#N)c(C(F)(F)F)c1,Potency,[1],inactive
same,Potency,[2],inactive
Cc1nc(-c2ccc(-c3ccc(C(=O)N4CCc5cc6c(cc54)C4(CCN(C)CC4)CO6)cc3)c(C)c2)no1,Potency,[1],inactive
same,Potency,[2],inactive
same,Potency,[3],inactive
same,Potency,[4],16.6 µM (active)
c1cc2c(cc1[C@H]1OC[C@H]3[C@H]1CO[C@H]3c1ccc3c(c1)OCO3)OCO2,Potency,[1],inactive
same,Potency,[2],inactive
CC(C)(C)c1cc(C=C(C#N)C#N)cc(Br)c1O,Potency,[2],26.4 µM (active)
O=C1C=CC[C@@H]2[C@H]3CCCN4CCC[C@@H](CN12)[C@@H]34,Potency,[2],16.6 µM (active)
NC1=NC(=O)N2CC12 (configuration not stated),Potency,[1],inactive
same,Potency,[2],inactive
same,Potency,[5],inactive
same,Potency,[6],inactive
CC(C)[C@H]1C(=O)N[C@H](CO)Cc2c[nH]c3cccc(c23)N1C,Potency,[1],inactive
same,Potency,[2],0.166 µM (active)
CCCC[N+]1(C)[C@H]2CC(OC(=O)[C@H](CO)c3ccccc3)C[C@H]1[C@H]1O[C@H]12 (some centres not stated),Potency,[1],inactive
same,Potency,[2],inactive
CC1(N2CCC(n3c([C@@H]4CCCNC4)nc4ccccc43)CC2)CCCCCCC1,Potency,[1],10.5 µM (active)
same,Potency,[2],9.35 µM (active)
CN[C@@H]1Cc2cccc3[nH]c(=O)n(c23)C1,Potency,[1],inactive
same,Potency,[2],inactive
C[C@]12CC[C@H](O)CC1=CC[C@H]1[C@H]3CCC(=O)[C@@]3(C)CC[C@@H]12,Potency,[1],16.6 µM (active)
same,Potency,[2],16.6 µM (active)
C=CCON=C(C[C@H]1O[C@@H]2O[C@]3(C)CC[C@@H]4[C@H](C)CC[C@@H]([C@H]1C)[C@@]24OO3)[C@H]1O[C@@H]2O[C@]3(C)CC[C@H]4[C@H](C)CC[C@@H]([C@@H]1C)[C@@]24OO3,Potency,[1],0.296 µM (active)
same,Potency,[3],0.0935 µM (active)
same,IC50 (viability decrease),[7],0.0526 µM (active)
same,Potency,[4],0.0662 µM (active)
O=c1[nH]c2ccccc2n1C1CCN(Cc2ccc(-c3[nH]c4cc5ncnc5cc4nc3-c3ccccc3)cc2)CC1,Potency,[1],18.7 µM (active)
same,Potency,[2],20.9 µM (active)
CC(O)=C(C#N)C(=O)Nc1cc(Br)ccc1Br,Potency,[2],20.9 µM (active)
COC1=C[C@@H]2[C@@H]3Cc4ccc(OC)c(O)c4[C@]2(CCN3C)CC1=O,Potency,[2],2.96 µM (active)
N=c1c2c(-c3ccccc3)c(-c3ccccc3)n(Cc3ccccc3)c2ncn1C1CCC(O)CC1 (configuration not stated),Potency,[2],0.662 µM (active)
CN(C)[C@@H]1C(=O)C(C(N)=O)=C(O)[C@@]2(O)C(=O)C3=C(O)c4c(O)cccc4[C@@](C)(O)[C@H]3[C@H](O)[C@@H]12,Potency,[1],inactive
same,Potency,[2],inactive
same,Potency,[5],inactive
same,Potency,[6],inactive
C[C@@H]1O[C@@H](O[C@@H]2C=C3CC[C@@H]4[C@@H](CC[C@]5(C)[C@H](c6ccc(=O)oc6)CC[C@@]45O)[C@@]3(C)CC2)[C@H](O)[C@H](O)[C@H]1O,Potency,[1],0.0166 µM (active)
same,Potency,[2],0.0235 µM (active)
Cc1ccccc1-n1c(Cn2ncc3c(N)ncnc32)nc2cccc(C)c2c1=O,Potency,[1],26.4 µM (active)
same,Potency,[2],11.8 µM (active)
CC[C@@H]1[C@@H](C)O[C@@](O)([C@@H](C)[C@H](O)[C@H](C)[C@H]2OC(=O)C=CC=C[C@@H](C)[C@@H]([C@@H](C)[C@@H](O)[C@H](C)[C@@]3(O)C[C@H](O[C@H]4C[C@H](O)[C@H](O)[C@H](C)O4)[C@H](CC)[C@@H](C)O3)OC(=O)C=CC=C[C@@H]2C)C[C@H]1O[C@H]1C[C@H](O)[C@H](O)[C@H](C)O1,Potency,[1],0.59 µM (active)
same,Potency,[2],0.662 µM (active)
NC1CC1c1ccccc1 (configuration not stated),Potency,[1],inactive
same,Potency,[2],inactive
COc1ccc2c(c[n+](C)c3c4cc5c(cc4ccc23)OCO5)c1OC,Potency,[1],7.43 µM (active)
same,Potency,[2],8.33 µM (active)
same,Potency,[3],20.9 µM (active)
same,IC50 (viability decrease),[7],16.6 µM (active)
same,Potency,[4],6.62 µM (active)
